GSH bead fluor – compound fluoresces at 488/530 nm on GSH beads; AID 1776; 0.25% of 190,000 active; fluorescence (KMESF) at 10 µM; GSH beads flow cytometry, compound fluorescence 488/530 nm; active compounds read high; in the data active means fluorescence above about 89;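 further: glutathione beads carrying GST-tagged Bcl family fusion proteins plus one bare bead set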
RGS8-Gao – modulates binding of RGS8 to human Galphao; multiplexed bead flow cytometry; actives lie on both sides; response (percent of control binding), % at 10 µM; 0.34% of 220,000 active; AID 1423; in the data active means response below about 60% or above about 140%; inactive means in between;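 further: Galphao activated as the GDP aluminium fluoride complex binding bead-coupled RGS8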
Target sequence (P09471 whole entry, looked up): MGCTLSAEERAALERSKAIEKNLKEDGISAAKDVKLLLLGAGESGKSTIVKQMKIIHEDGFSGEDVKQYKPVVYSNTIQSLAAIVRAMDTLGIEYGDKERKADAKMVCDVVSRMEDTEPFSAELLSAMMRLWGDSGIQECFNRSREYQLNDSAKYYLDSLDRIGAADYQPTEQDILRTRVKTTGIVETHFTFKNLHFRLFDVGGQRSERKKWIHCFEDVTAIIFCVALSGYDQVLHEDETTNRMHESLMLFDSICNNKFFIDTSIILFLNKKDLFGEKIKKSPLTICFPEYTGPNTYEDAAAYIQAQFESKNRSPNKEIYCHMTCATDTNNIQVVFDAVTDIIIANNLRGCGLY
Avidin bead fluor – compound fluoresces at 488/530 nm on avidin beads. 0.38% of 220,000 active. fluorescence (KMESF) at 10 µM. AID 1775. compound fluorescence 488/530 nm, flow cytometry; active compounds read high; in the data active means fluorescence above about 47
RGS16-Gao – regulators of human RGS16-Galphao interaction; 0.38% of 220,000 active; O15492+P09471; bead-based flow cytometry RGS16-Galphao binding, fluorescence; actives lie on both sides; binding response (% of control), % at 10 µM;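 further: Galphao activated by GDP with aluminum fluoride before binding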
Target sequence (O15492 whole entry, looked up): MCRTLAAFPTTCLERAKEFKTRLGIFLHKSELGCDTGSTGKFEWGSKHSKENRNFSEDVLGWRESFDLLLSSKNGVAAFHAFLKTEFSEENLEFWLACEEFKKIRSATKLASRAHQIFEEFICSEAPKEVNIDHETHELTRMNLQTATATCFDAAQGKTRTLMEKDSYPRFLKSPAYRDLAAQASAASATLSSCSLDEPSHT
Target sequence (P09471 whole entry, looked up): as the sequence (P09471 whole entry, looked up) above
RGS4-Gao reg – modulates binding of RGS4 to human Galphao; Multiplexed bead flow cytometry; actives lie on both sides; binding response (% of control), % at 10 µM; AID 1415; 0.33% of 220,000 active; in the data active means binding response below about 49% or above about 150%; inactive means in between;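 further: fluorescent Galphao activated with aluminum fluoride binding bead-coupled RGS4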
RGS7-Gao – human RGS7-Galphao interaction regulation. AID 1439. Multiplexed bead flow cytometry, RGS7-Galphao binding; actives lie on both sides. binding response (% of control), % at 10 µM. P09471. 0.35% of 220,000 active; in the data active means binding response below about 49% or above about 150%; inconclusive means no clear call, values can overlap the other calls; inactive means in between;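 further: fluorescent Galphao held in activated GDP-AlF4 state binding bead-coupled RGS7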
RGS-Gao – regulators of human RGS4-Galphao interaction. 99% of 1,600 active. multiplexed bead flow cytometry, RGS–Galpha-o binding. AID 1504. RGS4–Galpha-o binding response, % at 10 µM. shares compounds with RGS16-Gao;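 further: fluorescently labeled Galpha-o bound to GDP with aluminium fluoride binding biotinylated RGS beads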
Biotin-avidin – counter-screen: compounds disrupting biotin binding to avidin beads. shares compounds with RGS16-Gao. streptavidin beads, fluorescein-biotin binding, flow cytometry. inhibition, % at 10 µM. 1,700 tested, under 10 active. AID 1783;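 active means inhibition above 50%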;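 further: median green fluorescence of gated singlet beads compared with DMSO control wells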
RGS8-Gao confirm – confirmation of regulators of human RGS8-Galphao interaction; shares compounds with RGS16-Gao; bead-based flow cytometry RGS8-Galphao binding, fluorescence; actives lie on both sides; binding response (% of control), % at 10 µM; 3% of 1,700 active; AID 1836; in the data active means binding response below about 72% or above about 130%; inactive means in between;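 further: Galphao activated as GDP AlF4 complex before binding bead RGS8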
RGS7-Gao single – confirmation of regulators of human RGS7-Galphao interaction; bead-based flow cytometry RGS7-Galphao binding; actives lie on both sides; AID 1837; shares compounds with RGS16-Gao; 7.8% of 1,700 active; response (percent of control binding), % at 10 µM; in the data active means response below about 75% or above about 130%; inactive means in between;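 further: fluorescent Galphao activated with GDP and aluminum fluoride binding bead-coupled RGS7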
RGS16-Gao conf – confirmation of regulators of human RGS16-Galphao interaction. 4% of 1,700 active. shares compounds with RGS16-Gao. AID 1838. bead-based flow cytometry, RGS16-Galphao binding; actives lie on both sides. response (% of control binding), % at 10 µM; in the data active means response below about 74% or above about 130%; inactive means in between;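 further: Galphao activated as the GDP aluminium fluoride complex binding bead-coupled RGS16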
RGS4-Gao confirm – confirmation of regulators of human RGS4-Galphao interaction; shares compounds with RGS16-Gao; RGS4-Galphao binding, multiplexed bead flow cytometry; actives lie on both sides; binding response (% of control), % at 10 µM; 4% of 1,700 active; AID 1840; in the data active means binding response below about 74% or above about 130%; inactive means in between
RGS19-Gao single – RGS19-Galphao interaction regulation, single point confirmation | shares compounds with RGS16-Gao | bead-based flow cytometry RGS19-Galphao binding; actives lie on both sides | response (percent of control binding), % at 10 µM | 5% of 1,700 active; in the data active means response below about 50% or above about 160%; inactive means in between
A number is an active result; 0 = inactive; ? = inconclusive; - = no result shown; ! = a repeat was not active; [ ] = another dose, or the depositor's remark. Rows were chosen to be rich in hits. Some 1.2% of all compounds tested hit in one or more screens of this group. Unless noted, how the calls were made is not given here.

SMILES | GSH bead fluor | RGS8-Gao | Avidin bead fluor | RGS16-Gao | RGS4-Gao reg | RGS7-Gao | Biotin-avidin | RGS8-Gao confirm | RGS7-Gao single | RGS16-Gao conf | RGS4-Gao confirm | RGS19-Gao single | others
N#Cc1ccc(NC(=O)Nc2cccc(C#N)c2)cc1 | - | 0 | 0 | 0 | 0 | ? | - | - | - | - | - | -
OCCN(Cc1ccccc1)C(=S)Nc1ccc(Cl)cc1Cl | 0 | 0 | 0 | 0 | 0 | 0 | - | - | - | - | - | -
S=C1NCN(Cc2cccnc2)CN1c1cccc2ccccc12 | - | 44 | 0 | 0 | 26 | ? | 0 | 0 | 0 | 0 | 0 | 0
CCOC(=O)C(CSCc1ccccc1)NC(=O)OC(C)(C)C (centres undefined) | 0 | 0 | 0 | -919.8 | 0 | 0 | - | - | - | - | - | - | RGS-Gao=92.8
CN(C)/C=N/c1c(C#N)cnn1-c1ccc(C(F)(F)F)cn1 | 0 | 0 | 0 | -121.6 | 0 | 0 | 0 | 0 | 0 | 0 | 0 | 0 | RGS-Gao=60.6
Cc1ccc(S(=O)(=O)N(C)C)cc1NC(=O)c1ccncc1 | 0 | 0 | 0 | 0 | 0 | 0 | - | - | - | - | - | -
O=C(O)c1cc(-c2cccc(Cl)c2)nc2nc(N3CCCCC3)sc12 | 0 | 0 | 0 | 0 | 0 | 0 | - | - | - | - | - | -
Cc1cc(C(=O)CSc2nnc(-c3cccnc3)n2-c2ccccc2F)c(C)n1C | 0 | 10.7! | 0 | -0.8! | 6.8! | 5.0! | 0 | 0 | 0 | 0 | 0 | 0
COc1ccc(NC(=O)CCCn2c(=O)oc3ccccc32)cc1Cl | 0 | 0 | 0 | 8.8 | 0 | 0 | - | - | - | - | - | - | RGS-Gao=88
Cn1c(=O)[nH]c(=O)c2c1nc(SCCO)n2CC(O)COc1ccccc1 (centres undefined) | 0 | 0 | 0 | 0 | 0 | 0 | - | - | - | - | - | -
O=C1S/C(=C/c2ccc(N3CCOCC3)o2)C(=O)N1Cc1ccc(F)cc1 | 0 | 0 | 0 | 0 | 0 | 0 | - | - | - | - | - | -
CN(CCC1CCCCO1)C(=O)CCc1nnc(C2CCCCC2)o1 (centres undefined) | 0 | 0 | 0 | 0 | 0 | 0 | - | - | - | - | - | -
N#C/C(=C/c1ccc(N2CCOCC2)o1)C(=O)Nc1ccccc1 | 0 | 0 | 55 | 0 | 159[activator] | 198[activator] | 0 | 0 | 0 | 0 | 0 | 0
Cc1cc(NC(=O)C2CC(=O)OC2c2ccccc2)no1 (centres undefined) | 0 | 0 | 0 | 0 | 0 | 0 | - | - | - | - | - | -
CCc1nccn1S(=O)(=O)c1cc(C)c(OC)cc1C | 0 | 0 | 0 | 0 | 0 | 0 | - | - | - | - | - | -
CCCCn1c(SCC(=O)N2CCC(C)CC2)nc2cc(S(N)(=O)=O)ccc21 | 0 | 0 | 0 | 0 | 0 | 0 | - | - | - | - | - | -
Cc1cc(C(=O)Oc2cccnc2)ccc1[N+](=O)[O-] | 0 | 0 | 0 | 25 | 0 | 0 | 0 | 0 | 0 | 0 | 0 | 0 | RGS-Gao=91
CCOC(=O)c1cc(-c2ccc(C#N)cc2)nc2c1c(C)nn2CCC#N | 0 | 0 | 0 | 0 | 0 | 0 | - | - | - | - | - | -
S=C(Nc1ccccc1)Nc1ccccc1Br | - | 0 | 0 | 0 | 0 | ? | - | - | - | - | - | -
COc1ccc(C(=O)CSc2nc(C(C)(C)C)nc3ccccc23)cc1 | 0 | 0 | 0 | 0 | 0 | 0 | - | - | - | - | - | -
CCCOc1ccc(C2CC(=O)NC2=O)cc1 (centres undefined) | 0 | 0 | 0 | 0 | 0 | 0 | - | - | - | - | - | -
S=c1[nH]nc(COc2ccccc2)n1Cc1ccccc1 | 0 | 50 | 0 | 3.7 | 0 | 0 | 0 | 0 | 0 | 0 | 0 | 0 | RGS-Gao=80
O=c1c2ccccc2nnn1Cc1ccc2ccccc2c1 | 0 | 0 | 0 | 0 | 0 | 0 | - | - | - | - | - | -
COc1ccccc1OCCOCCOc1ccc(C)cc1[N+](=O)[O-] | 0 | 0 | 0 | 295[activator] | 0 | 0 | 0 | 0 | 0 | 0 | 0 | 0 | RGS-Gao=116
COc1ccc(Cc2[nH]n3c(=O)cc(C(C)C)nc3c2-c2ccccc2)cc1 | 0 | 0 | 0 | 0 | 0 | 0 | - | - | - | - | - | -
SMILES | GSH bead fluor | RGS8-Gao | Avidin bead fluor | RGS16-Gao | RGS4-Gao reg | RGS7-Gao | Biotin-avidin | RGS8-Gao confirm | RGS7-Gao single | RGS16-Gao conf | RGS4-Gao confirm | RGS19-Gao single | others
Cc1c(O)c2c3c(cccc3c1O)C(=O)N(c1ccccc1)C2=O | 0 | 143[activator] | 0 | 0 | 164[activator] | 161[activator] | 0 | 0 | 0 | 0 | 0 | 0
O=S(=O)(O)c1nc2ccccc2n1Cc1ccccc1 | 0 | 0 | 0 | 0 | 0 | 0 | - | - | - | - | - | -
Cc1cccc(NCc2cc(Cl)cc(Cl)c2O)n1 | 0 | 0 | 175 | 322.7[activator] | 274.1[activator] | 278.1[activator] | 0 | 0 | 0 | 0 | 0 | 0
COc1cc(NS(=O)(=O)c2ccc(NC(=S)NC(=O)COc3ccccc3OC)cc2)nc(OC)n1 | 0 | 0 | 0 | 0 | 0 | 0 | - | - | - | - | - | -
C=CCn1c(SCC(=O)c2[nH]c(C)c(C(=O)OCC)c2C)nc2scc(-c3ccc(OC)c(OC)c3)c2c1=O | 0 | 0 | 0 | 191[activator] | 168[activator] | 0 | 0 | 0 | 0 | 0 | 0 | 0
N#C/C(=C\c1c(Cl)cccc1Cl)c1nc2ccccc2[nH]1 | - | 0 | 0 | 0 | 0 | ? | - | - | - | - | - | -
Cc1ccc(S(=O)(=O)NC(C(=O)N2CCOCCOCCOCC2)c2ccccc2)cc1 (centres undefined) | 0 | 0 | 0 | 0 | 0 | ? | - | - | - | - | - | -
Nc1n[nH]c(N)c1N=Nc1ccc2c(c1)OCO2 | 0 | 0 | 0 | 0 | 0 | 0 | - | - | - | - | - | -
CCOc1ccc(C2=Nn3c(nnc3-c3ccccc3OC)SC2)cc1 | 0 | 0 | 0 | 0 | 0 | 0 | - | - | - | - | - | -
CC(C)CNC(=O)NC(=O)COC(=O)c1ccccc1Sc1ccc(C(F)(F)F)cc1[N+](=O)[O-] | 0 | 0 | 0 | 0 | 0 | 0 | - | - | - | - | - | -
CNC(=O)c1c(NC(=O)c2cccc(N3C(=O)CCC3=O)c2)sc2c1CCC2 | - | 3.9 | 0 | -3.7 | -2.7 | ? | 0 | 0 | 0 | 0 | 0 | 0
CCc1ccc(NC(=O)Nc2cccs2)cc1 | 0 | 5.8 | 0 | -20 | -32 | -11 | 0 | 0 | 0 | 0 | 0 | 0
O=C(O)C1C2C=CC(C2)C1C(=O)N1CCOCC1 (centres undefined) | 0 | 0 | 0 | 0 | 0 | 0 | - | - | - | - | - | -
Cc1ccc(-c2noc(N=O)c2NO)cc1 | - | 0 | 0 | 0 | 0 | ? | - | - | - | - | - | -
O=c1c(-c2ccccc2)c1-c1ccccc1 | 0 | 0 | 0 | 0 | 0 | 0 | - | - | - | - | - | -

Screens: PubChem BioAssay, NMMLSC
